# In article PMC7862700, “An all-to-all approach to the identification of sequence-specific readers for epigenetic DNA modifications on cytosine”:
# What was measured:
# Assay in all cases: DAPPL (digital affinity profiling via proximity ligation, sequencing); 10 mM Tris-HCl pH 7.5, 50 mM NaCl, 1 mM DTT, 4% glycerol, room temperature, 30 min; GST-TFs on glutathione beads, 16-mer random dsDNA library, 0.1% formaldehyde crosslink after washing; high values mean tight binding
# [1] = target: T1, FLI1 (Homo sapiens, UniProt Q01543 1-452); settings: protein: recombinant; tags: N-terminal GST; dsDNA, one strand shown
# T1 sequence: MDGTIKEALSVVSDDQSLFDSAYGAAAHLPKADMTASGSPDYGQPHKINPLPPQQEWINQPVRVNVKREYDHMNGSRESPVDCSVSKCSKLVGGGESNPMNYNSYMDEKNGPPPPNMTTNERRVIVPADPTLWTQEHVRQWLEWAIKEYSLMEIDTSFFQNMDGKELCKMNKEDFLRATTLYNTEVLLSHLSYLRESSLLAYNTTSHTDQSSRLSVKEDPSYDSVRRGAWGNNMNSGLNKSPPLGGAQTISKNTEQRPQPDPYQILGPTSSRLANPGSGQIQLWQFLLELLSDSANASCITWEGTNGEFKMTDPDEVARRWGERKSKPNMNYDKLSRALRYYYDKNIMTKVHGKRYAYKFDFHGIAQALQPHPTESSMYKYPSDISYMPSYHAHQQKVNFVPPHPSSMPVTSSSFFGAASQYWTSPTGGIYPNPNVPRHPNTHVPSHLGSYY
# Method in brief: (§1)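 Human transcription factors were made in yeast as GST fusions, captured on glutathione beads and barcoded with DNA. With a tag-only sample included, the pool was incubated with 200 nmole of a random double-stranded 16-mer DNA library in Tris/NaCl/DTT/glycerol buffer at room temperature for 30 min, then crosslinked with 0.1% formaldehyde after washing, ligated by proximity, amplified and sequenced. For binding signal, each hexamer's read frequency for a factor is divided by its frequency for the tag-only sample.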
# [2] = target: T2, ELK1 (Homo sapiens, UniProt P19419 1-428); settings: protein: recombinant; tags: N-terminal GST; dsDNA, one strand shown
# T2 sequence: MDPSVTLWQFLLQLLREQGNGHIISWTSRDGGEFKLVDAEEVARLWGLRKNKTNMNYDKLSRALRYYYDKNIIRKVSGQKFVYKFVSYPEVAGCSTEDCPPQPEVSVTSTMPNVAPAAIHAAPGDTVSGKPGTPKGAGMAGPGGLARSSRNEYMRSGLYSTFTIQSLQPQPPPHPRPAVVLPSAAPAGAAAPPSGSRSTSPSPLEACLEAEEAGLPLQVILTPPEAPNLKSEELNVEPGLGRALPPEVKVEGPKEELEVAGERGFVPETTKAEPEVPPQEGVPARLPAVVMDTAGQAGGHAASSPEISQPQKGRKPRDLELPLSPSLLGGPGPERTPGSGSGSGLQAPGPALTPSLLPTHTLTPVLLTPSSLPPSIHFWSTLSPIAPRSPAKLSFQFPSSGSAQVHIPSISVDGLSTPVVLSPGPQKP
# Method in brief: as §1
# [3] = target: T3, GABPA (Homo sapiens, UniProt Q06546 1-454); settings: protein: recombinant; tags: N-terminal GST; dsDNA, one strand shown
# T3 sequence: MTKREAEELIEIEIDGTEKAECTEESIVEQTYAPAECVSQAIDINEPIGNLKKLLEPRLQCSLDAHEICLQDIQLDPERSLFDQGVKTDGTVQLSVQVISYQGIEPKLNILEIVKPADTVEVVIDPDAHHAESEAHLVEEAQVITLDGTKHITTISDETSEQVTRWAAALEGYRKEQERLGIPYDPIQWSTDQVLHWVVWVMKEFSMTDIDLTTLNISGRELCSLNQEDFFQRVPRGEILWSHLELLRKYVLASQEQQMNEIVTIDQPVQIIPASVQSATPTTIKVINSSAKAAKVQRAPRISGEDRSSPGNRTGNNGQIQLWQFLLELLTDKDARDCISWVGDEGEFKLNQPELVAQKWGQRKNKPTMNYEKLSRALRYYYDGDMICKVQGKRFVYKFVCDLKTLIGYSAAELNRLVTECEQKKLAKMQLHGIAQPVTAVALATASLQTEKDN
# Method in brief: as §1
# [4] = target: T4, ERG (Homo sapiens, UniProt P11308 1-479); settings: protein: recombinant; tags: N-terminal GST; dsDNA, one strand shown
# T4 sequence: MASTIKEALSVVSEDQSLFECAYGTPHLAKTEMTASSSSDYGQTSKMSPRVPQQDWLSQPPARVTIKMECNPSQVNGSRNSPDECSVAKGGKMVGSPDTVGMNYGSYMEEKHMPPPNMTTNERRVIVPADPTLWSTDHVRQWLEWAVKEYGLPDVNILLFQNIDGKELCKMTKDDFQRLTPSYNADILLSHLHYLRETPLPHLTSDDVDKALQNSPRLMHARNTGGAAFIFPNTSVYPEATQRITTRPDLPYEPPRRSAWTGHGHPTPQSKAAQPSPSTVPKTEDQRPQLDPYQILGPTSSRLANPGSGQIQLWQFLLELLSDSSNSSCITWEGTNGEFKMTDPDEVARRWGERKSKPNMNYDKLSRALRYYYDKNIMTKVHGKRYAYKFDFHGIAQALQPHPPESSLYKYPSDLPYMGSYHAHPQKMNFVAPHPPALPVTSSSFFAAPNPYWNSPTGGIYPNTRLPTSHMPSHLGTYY
# Method in brief: as §1
# [5] = target: ELF1 (Homo sapiens, UniProt P32519 1-619); settings: protein: recombinant; tags: N-terminal GST; dsDNA, one strand shown
# Chain of ELF1 (P32519 whole entry): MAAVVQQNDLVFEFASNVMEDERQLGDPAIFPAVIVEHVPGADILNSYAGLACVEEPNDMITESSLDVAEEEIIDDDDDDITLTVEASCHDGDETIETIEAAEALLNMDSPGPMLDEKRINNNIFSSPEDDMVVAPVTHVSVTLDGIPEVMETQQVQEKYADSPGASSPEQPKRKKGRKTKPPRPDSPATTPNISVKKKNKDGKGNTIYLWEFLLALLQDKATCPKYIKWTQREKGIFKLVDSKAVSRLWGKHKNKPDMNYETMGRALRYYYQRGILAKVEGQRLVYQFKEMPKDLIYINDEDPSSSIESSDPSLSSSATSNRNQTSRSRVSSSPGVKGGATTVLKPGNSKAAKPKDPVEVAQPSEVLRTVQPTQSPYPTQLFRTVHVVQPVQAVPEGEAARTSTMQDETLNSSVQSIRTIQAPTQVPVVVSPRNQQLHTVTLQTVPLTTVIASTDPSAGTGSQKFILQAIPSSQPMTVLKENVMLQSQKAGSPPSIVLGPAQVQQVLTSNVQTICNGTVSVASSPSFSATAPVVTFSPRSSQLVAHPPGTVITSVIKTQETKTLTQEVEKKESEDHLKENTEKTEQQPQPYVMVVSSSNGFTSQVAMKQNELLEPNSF
# Method in brief: as §1
# [6] = target: T5, EHF (Homo sapiens, UniProt Q9NZC4 1-300); settings: protein: recombinant; tags: N-terminal GST; dsDNA, one strand shown
# T5 sequence: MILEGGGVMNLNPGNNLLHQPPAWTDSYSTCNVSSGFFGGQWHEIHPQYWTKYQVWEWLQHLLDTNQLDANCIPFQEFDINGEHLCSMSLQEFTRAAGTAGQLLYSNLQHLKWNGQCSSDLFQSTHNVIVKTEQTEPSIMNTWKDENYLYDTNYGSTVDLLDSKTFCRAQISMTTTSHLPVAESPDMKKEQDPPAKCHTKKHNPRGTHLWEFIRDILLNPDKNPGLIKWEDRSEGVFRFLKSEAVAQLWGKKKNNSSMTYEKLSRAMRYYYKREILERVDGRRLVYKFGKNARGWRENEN
# Method in brief: as §1
# [7] = target: SPI1 (Homo sapiens, UniProt P17947 1-270); settings: protein: recombinant; tags: N-terminal GST; dsDNA, one strand shown
# Method in brief: as §1
# [8] = target: SPIB (Homo sapiens, UniProt Q01892 1-262); settings: protein: recombinant; tags: N-terminal GST; dsDNA, one strand shown
# Chain of SPIB (Q01892 whole entry): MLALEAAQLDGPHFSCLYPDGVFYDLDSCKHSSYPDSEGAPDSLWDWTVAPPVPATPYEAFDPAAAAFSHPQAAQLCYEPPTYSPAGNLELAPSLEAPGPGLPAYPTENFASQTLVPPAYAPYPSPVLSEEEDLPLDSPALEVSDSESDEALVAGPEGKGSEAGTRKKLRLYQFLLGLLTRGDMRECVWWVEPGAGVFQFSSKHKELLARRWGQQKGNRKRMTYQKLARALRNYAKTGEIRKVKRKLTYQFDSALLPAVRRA
# Method in brief: as §1
# [9] = target: T6, ELK3 (Homo sapiens, UniProt P41970 1-407); settings: protein: recombinant; tags: N-terminal GST; dsDNA, one strand shown
# T6 sequence: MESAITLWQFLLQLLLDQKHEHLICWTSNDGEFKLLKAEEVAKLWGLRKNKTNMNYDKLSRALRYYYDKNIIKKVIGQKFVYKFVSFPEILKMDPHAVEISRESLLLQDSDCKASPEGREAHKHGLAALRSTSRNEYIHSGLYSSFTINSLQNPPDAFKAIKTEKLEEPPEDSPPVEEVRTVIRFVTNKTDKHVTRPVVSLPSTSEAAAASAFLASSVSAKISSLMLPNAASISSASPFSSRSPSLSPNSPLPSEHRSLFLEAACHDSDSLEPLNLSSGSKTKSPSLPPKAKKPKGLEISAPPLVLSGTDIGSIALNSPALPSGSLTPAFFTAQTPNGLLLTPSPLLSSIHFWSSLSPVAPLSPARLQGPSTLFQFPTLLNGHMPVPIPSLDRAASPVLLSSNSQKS
# Method in brief: as §1
# [10] = target: T7, FEV (Homo sapiens, UniProt Q99581 1-238); settings: protein: recombinant; tags: N-terminal GST; dsDNA, one strand shown
# T7 sequence: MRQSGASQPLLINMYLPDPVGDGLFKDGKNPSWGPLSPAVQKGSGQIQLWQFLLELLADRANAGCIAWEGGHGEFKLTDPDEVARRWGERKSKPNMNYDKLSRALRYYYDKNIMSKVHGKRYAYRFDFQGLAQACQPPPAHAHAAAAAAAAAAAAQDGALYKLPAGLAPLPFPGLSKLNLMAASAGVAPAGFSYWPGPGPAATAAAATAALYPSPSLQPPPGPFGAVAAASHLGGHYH
# Method in brief: as §1
# [11] = target: ETV5 (Homo sapiens, UniProt P41161 1-510); settings: protein: recombinant; tags: N-terminal GST; dsDNA, one strand shown
# Chain of ETV5 (P41161 whole entry): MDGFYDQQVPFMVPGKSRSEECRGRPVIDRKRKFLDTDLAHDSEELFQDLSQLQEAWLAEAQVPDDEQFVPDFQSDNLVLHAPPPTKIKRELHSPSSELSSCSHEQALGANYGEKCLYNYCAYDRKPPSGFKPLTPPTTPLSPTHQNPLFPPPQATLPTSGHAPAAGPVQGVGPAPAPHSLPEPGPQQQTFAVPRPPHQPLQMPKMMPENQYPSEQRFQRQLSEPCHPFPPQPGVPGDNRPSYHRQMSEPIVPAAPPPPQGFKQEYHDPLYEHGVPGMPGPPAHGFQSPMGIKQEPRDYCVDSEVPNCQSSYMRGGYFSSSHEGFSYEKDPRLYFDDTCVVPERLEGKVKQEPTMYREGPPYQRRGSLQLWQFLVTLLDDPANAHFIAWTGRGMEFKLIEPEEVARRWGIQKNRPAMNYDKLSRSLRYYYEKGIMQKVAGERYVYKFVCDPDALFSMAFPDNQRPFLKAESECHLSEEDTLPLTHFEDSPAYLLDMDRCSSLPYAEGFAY
# Method in brief: as §1
# [12] = target: HSF1 (Homo sapiens, UniProt Q00613 1-529); settings: protein: recombinant; tags: N-terminal GST; chain copies: 3; dsDNA, one strand shown
# Chain of HSF1 (Q00613 whole entry): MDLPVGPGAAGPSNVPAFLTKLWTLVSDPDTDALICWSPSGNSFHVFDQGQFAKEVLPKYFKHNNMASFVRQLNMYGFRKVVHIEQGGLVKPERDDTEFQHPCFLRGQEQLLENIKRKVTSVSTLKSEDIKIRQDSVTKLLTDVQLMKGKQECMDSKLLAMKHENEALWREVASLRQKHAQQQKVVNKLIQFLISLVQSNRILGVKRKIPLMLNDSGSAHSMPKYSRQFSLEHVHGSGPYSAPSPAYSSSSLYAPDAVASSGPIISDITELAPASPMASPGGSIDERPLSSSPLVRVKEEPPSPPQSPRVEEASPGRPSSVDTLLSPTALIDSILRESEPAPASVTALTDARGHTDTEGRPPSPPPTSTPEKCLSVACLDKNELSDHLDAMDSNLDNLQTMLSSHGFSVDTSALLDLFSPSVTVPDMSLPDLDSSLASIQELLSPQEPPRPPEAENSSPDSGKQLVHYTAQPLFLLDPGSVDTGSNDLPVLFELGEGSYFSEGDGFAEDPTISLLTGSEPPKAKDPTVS
# Method in brief: as §1
# [13] = target: T8, SPIC (Homo sapiens, UniProt Q8N5J4 1-248); settings: protein: recombinant; tags: N-terminal GST; dsDNA, one strand shown
# T8 sequence: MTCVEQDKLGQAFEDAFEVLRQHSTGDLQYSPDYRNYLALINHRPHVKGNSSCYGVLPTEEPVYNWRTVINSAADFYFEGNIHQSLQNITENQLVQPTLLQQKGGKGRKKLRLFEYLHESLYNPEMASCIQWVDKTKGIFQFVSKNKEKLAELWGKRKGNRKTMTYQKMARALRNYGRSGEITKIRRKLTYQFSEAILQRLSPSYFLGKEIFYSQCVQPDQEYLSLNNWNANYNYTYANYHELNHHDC
# Method in brief: as §1
# [14] = target: ELF4 (Homo sapiens, UniProt Q99607 1-663); settings: protein: recombinant; tags: N-terminal GST; dsDNA, one strand shown
# Chain of ELF4 (Q99607 whole entry): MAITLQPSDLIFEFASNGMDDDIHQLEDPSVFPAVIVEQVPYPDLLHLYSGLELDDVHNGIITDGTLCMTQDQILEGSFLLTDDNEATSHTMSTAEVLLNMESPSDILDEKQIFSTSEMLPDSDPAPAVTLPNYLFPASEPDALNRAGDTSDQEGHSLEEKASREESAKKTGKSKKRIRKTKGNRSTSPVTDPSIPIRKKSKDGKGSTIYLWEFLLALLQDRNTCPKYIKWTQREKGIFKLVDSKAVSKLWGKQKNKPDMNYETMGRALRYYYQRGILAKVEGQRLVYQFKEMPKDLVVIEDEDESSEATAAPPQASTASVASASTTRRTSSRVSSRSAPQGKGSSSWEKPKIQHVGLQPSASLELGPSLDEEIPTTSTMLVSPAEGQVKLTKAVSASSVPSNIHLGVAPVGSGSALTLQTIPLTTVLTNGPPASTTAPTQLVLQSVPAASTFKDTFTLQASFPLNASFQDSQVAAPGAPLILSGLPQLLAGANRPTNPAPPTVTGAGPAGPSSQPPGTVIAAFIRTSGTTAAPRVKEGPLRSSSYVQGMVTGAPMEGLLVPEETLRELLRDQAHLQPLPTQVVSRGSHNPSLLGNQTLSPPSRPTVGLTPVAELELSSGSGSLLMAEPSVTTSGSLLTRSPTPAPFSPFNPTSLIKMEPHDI
# Method in brief: as §1
# [15] = target: T9, ELK4 (Homo sapiens, UniProt P28324-2 1-405); settings: protein: recombinant; tags: N-terminal GST; dsDNA, one strand shown
# T9 sequence: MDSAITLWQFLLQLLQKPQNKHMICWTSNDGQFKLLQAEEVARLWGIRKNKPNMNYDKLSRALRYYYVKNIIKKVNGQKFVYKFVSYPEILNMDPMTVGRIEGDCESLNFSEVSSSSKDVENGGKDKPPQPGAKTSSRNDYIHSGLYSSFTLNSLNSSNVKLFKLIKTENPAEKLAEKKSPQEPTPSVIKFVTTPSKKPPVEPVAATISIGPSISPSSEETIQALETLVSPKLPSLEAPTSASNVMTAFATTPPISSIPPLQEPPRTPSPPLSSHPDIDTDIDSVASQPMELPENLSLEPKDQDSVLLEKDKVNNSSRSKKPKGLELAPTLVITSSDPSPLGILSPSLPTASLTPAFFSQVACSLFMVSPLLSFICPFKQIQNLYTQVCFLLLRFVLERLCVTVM
# Method in brief: as §1
# [16] = target: T10, ETV2 (Homo sapiens, UniProt O00321 1-342); settings: protein: recombinant; tags: N-terminal GST; dsDNA, one strand shown
# T10 sequence: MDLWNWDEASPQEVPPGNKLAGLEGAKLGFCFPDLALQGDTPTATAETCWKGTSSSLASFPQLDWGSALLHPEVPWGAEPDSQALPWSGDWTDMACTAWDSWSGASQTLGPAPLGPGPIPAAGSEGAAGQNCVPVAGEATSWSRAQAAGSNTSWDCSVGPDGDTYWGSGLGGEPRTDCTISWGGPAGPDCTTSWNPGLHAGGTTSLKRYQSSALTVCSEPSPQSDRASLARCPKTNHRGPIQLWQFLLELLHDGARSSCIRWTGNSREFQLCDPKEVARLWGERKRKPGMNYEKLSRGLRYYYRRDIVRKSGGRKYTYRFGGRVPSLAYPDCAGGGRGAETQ
# Method in brief: as §1
# [17] = target: T11, ELF3 (Homo sapiens, UniProt P78545 1-371); settings: protein: recombinant; tags: N-terminal GST; dsDNA, one strand shown
# T11 sequence: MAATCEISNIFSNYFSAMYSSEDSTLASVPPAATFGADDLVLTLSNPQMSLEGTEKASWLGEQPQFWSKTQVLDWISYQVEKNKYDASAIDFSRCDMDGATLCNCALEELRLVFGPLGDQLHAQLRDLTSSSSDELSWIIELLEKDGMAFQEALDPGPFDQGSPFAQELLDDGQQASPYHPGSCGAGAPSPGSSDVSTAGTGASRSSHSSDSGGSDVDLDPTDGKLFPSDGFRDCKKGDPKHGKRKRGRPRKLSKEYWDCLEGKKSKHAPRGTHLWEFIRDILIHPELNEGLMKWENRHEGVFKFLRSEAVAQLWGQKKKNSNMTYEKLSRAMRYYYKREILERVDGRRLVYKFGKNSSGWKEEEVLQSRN
# Method in brief: as §1
# [18] = target: CRX (Homo sapiens, UniProt O43186 1-299); settings: protein: recombinant; tags: N-terminal GST; dsDNA, one strand shown
# Chain of CRX (O43186 whole entry): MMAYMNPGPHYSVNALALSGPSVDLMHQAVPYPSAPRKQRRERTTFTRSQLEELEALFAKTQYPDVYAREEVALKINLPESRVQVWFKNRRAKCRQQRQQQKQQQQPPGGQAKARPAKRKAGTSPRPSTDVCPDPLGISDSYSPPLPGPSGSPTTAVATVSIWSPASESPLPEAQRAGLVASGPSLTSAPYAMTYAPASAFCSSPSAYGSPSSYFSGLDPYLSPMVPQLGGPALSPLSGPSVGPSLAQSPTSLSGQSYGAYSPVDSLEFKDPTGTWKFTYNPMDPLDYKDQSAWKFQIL
# Method in brief: as §1
# [19] = target: ETV1 (Homo sapiens, UniProt P50549 1-477); settings: protein: recombinant; tags: N-terminal GST; dsDNA, one strand shown
# Chain of ETV1 (P50549 whole entry): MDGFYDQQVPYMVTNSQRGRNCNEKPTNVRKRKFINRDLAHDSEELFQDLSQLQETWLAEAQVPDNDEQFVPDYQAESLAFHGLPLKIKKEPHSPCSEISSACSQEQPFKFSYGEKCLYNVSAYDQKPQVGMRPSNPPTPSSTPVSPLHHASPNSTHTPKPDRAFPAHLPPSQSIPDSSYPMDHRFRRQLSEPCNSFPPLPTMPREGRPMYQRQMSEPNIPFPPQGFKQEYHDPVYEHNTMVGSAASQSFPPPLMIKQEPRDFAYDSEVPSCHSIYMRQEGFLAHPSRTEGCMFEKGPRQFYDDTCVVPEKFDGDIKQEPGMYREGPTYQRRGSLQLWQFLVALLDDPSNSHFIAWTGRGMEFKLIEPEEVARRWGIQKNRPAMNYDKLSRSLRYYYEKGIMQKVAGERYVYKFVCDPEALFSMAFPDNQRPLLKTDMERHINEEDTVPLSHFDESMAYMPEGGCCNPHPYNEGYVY
# Method in brief: as §1
sequence,measurement,setting,value
CTTACT,binding signal,[1],"1.38 fold enrichment (6-mer frequency, TF over GST control)"
same,binding signal,[2],"1.31 fold enrichment (6-mer frequency, TF over GST control)"
same,binding signal,[3],"1.3 fold enrichment (6-mer frequency, TF over GST control)"
same,binding signal,[4],"1.27 fold enrichment (6-mer frequency, TF over GST control)"
same,binding signal,[5],"1.29 fold enrichment (6-mer frequency, TF over GST control)"
same,binding signal,[6],"1.34 fold enrichment (6-mer frequency, TF over GST control)"
same,binding signal,[7],"1.3 fold enrichment (6-mer frequency, TF over GST control)"
same,binding signal,[8],"1.27 fold enrichment (6-mer frequency, TF over GST control)"
same,binding signal,[9],"1.34 fold enrichment (6-mer frequency, TF over GST control)"
same,binding signal,[10],"1.17 fold enrichment (6-mer frequency, TF over GST control)"
same,binding signal,[11],"1.28 fold enrichment (6-mer frequency, TF over GST control)"
same,binding signal,[12],"1.34 fold enrichment (6-mer frequency, TF over GST control)"
same,binding signal,[13],"1.1 fold enrichment (6-mer frequency, TF over GST control)"
same,binding signal,[14],"1.36 fold enrichment (6-mer frequency, TF over GST control)"
same,binding signal,[15],"1.12 fold enrichment (6-mer frequency, TF over GST control)"
same,binding signal,[16],"1.39 fold enrichment (6-mer frequency, TF over GST control)"
same,binding signal,[17],"1.24 fold enrichment (6-mer frequency, TF over GST control)"
same,binding signal,[18],"1.58 fold enrichment (6-mer frequency, TF over GST control)"
same,binding signal,[19],"1.23 fold enrichment (6-mer frequency, TF over GST control)"
